High-throughput results (PubChem)
Cy5 interf NS3h: Cy5 fluorescence quenchers or enhancers, artefact control for HCV NS3 helicase inhibitor project, biochemical, ChemBridge library, Cy5 readout | AID 720488, 2013 | fluorescence interference ratio at 100 µM | Cy5-dT15 DNA with NS3h, fluorescence interference; actives lie on both sides; signal over control mean, under 1 quenches | 6% of 16,000 active;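 active = compound fluorescence over control fluorescence at most 0.8, a quencher, or at least a set upper limit, an enhancer; inactive = ratio between 0.8 and the set upper limit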
HCV NS3h FP: HCV NS3 helicase inhibitors, primary screen, biochemical, fluorescence polarization, ChemBridge library. NS3h Cy5-dT15 DNA binding. inhibition, % at 100 µM. 1.6% of 16,000 active. AID 687043, 2013;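 active = inhibition above the average over every tested compound plus 3 SD, cut at about 40% in these data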
HCV NS3h conf: HCV NS3 helicase inhibitors, retest, confirmation, biochemical, fluorescence polarization, ChemBridge library. NS3h binding to Cy5-dT15 DNA. AID 720485, 2013. 20% of 240 active. shares compounds with HCV NS3h FP. inhibition, % at 100 µM;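 active = percent inhibition of 50% or more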
SSB-DNA FP CB: E. coli SSB-DNA binding inhibitors, counter-screen for HCV NS3 helicase inhibitor project, biochemical, fluorescence polarization, selected ChemBridge compounds. inhibition, % at 100 µM. AID 720486, 2013. shares compounds with HCV NS3h FP. 40% of 240 active. E. coli SSB binding Cy5-dT15;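 active = inhibition of at least 50%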;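 also: displacers lower Cy5 polarization so higher inhibition means more SSB displaced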
Target sequence (P0AGE0 whole entry, looked up): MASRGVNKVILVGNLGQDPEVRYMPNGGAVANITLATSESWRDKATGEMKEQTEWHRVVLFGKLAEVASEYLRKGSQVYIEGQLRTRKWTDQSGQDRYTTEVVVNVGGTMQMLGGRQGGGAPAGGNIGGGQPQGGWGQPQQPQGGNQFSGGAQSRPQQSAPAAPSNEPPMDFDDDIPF
Cy5 SSB fluor CB: Cy5 fluorescence interference with SSB-bound oligo, artefact control for HCV NS3 helicase inhibitor project, biochemical, E. coli SSB, selected ChemBridge compounds; Cy5-dT15/E. coli SSB fluorescence interference; actives lie on both sides; shares compounds with HCV NS3h FP; fluorescence interference ratio at 100 µM; AID 720487, 2013; 8% of 240 active;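 active = fluorescence interference ratio at or above 1.2, signal boosting, or at or below 0.8, signal quenching; inactive = ratio between 0.8 and 1.2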;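 also: ratio of compound well signal to mean negative control signal so 1 means no effect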
Cy5 interf conf: Cy5-DNA-NS3h complex fluorescence interference, confirmation, artefact control for HCV NS3 helicase inhibitor project, biochemical, ChemBridge library | fluorescence interference ratio at 100 µM, hits read low | shares compounds with HCV NS3h FP | Cy5-dT15 DNA/NS3h fluorescence interference counterscreen | 44% of 240 active;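 active = fluorescence interference ratio at or below 0.8 quencher or at or above a set limitenhancer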;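 also: ratio of compound fluorescence to mean of negative controls so 1 means no interference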
The depositor's hits bear a star; x = no result given. Compounds with a hit are over-represented: about 6.9% of the library has one in this group of screens.

SMILES	Cy5 interf NS3h	HCV NS3h FP	HCV NS3h conf	SSB-DNA FP CB	Cy5 SSB fluor CB	Cy5 interf conf
Cc1ccccc1OCCCN1CCC(C)CC1	0.99	-10	x	x	x	x
COc1ccc(C2C(=C(O)c3ccc(Cl)cc3)C(=O)C(=O)N2CCCCCC(=O)O)c(OC)c1 (stereo not given)	1.1	13	x	x	x	x
CC(C)(C)N1C(=O)NC(=O)C(=Cc2ccc(Br)s2)C1=O	0.94	26	x	x	x	x
CCN(CC)c1ccc(N2C(=O)/C(=C/c3ccc(OC)c(OC)c3)SC2=S)cc1	1.1	5	x	x	x	x
CCc1c(C#N)c(N)nc(SCC(=O)c2cc3ccccc3oc2=O)c1C#N	1.1	30	-4	3	1	0.76*
CC(C)C(NS(=O)(=O)c1ccccc1[N+](=O)[O-])C(=O)NC(C)(C)C (stereo not given)	0.93	7	x	x	x	x
CN(C)c1ccc(C(=O)Nc2ccc(S(N)(=O)=O)cc2)cc1	0.84	78*	57*	49	0.83	0.78*
CN1C(=O)C(=O)N(CC(=O)NCc2ccco2)C1=O	0.75*	74*	28	14	0.77*	0.84
O=C1C=CC(=O)N1c1ccc(SC(F)F)cc1	0.99	20	x	x	x	x
O=S(=O)(c1ccc(Cl)cc1)N1CCOC(c2ccccc2)C1 (stereo not given)	0.96	14	x	x	x	x
CC12c3ccccc3C(c3ccccc31)C1C(=O)N(c3cccc([N+](=O)[O-])c3)C(=O)C12 (stereo not given)	1	18	x	x	x	x
C=C(C)C(=O)Oc1ccc(N2C(=O)CCC2=O)cc1	1.1	4	x	x	x	x
CCOc1ccc(-c2nc3nc(C)c(Br)cc3[nH]2)cc1	0.96	-7	x	x	x	x
O=C(/C=C/c1ccccc1)Nc1ccccc1I	0.96	12	x	x	x	x
CCC1=NN2C(=N)/C(=C/c3ccc(-c4cccc([N+](=O)[O-])c4)o3)C(=O)N=C2S1	0.94	-4	x	x	x	x
CCOC(=O)COc1ccc(/C=C2/C(=O)NN(c3ccc(I)cc3)C2=O)cc1OC	0.88	3	x	x	x	x
O=C(Nc1cccc(I)c1)c1cc2ccccc2oc1=O	0.96	8	x	x	x	x
COc1ccc(C(=O)NCCNc2ccc([N+](=O)[O-])cc2)cc1OC	1.1	40	13	8	0.94	0.72*
CCN1C(=O)/C(=C\c2ccc(N(C)C)cc2)SC1=S	1.2*	11	x	x	x	x
CC(=O)c1ccc(N2CCN(C(=O)c3cccc(F)c3)CC2)c(F)c1	1	-2	x	x	x	x
COc1ccc(NC(=O)/C(C#N)=C\c2ccc(-c3ccc(C(=O)O)c(Cl)c3)o2)cc1	1.1	59*	7	16	0.88	0.75*
CCOC(=O)C1=C(C)N=C2SCCC(=O)N2C1c1ccc(Br)cc1 (stereo not given)	1.1	-2	x	x	x	x
Cc1ccc(N2C(=O)CC(N3CCN(Cc4ccccc4)CC3)C2=O)cc1 (stereo not given)	1	-1	x	x	x	x
Cc1ccc(N2C(=O)CC(SCc3ccccc3)C2=O)cc1 (stereo not given)	1	6	x	x	x	x
O=C1NC(=S)N(c2ccccc2)C(=O)/C1=C/c1ccc(-c2ccc(Cl)c(C(=O)O)c2)o1	1	93*	40	90*	0.95	0.78*
SMILES	Cy5 interf NS3h	HCV NS3h FP	HCV NS3h conf	SSB-DNA FP CB	Cy5 SSB fluor CB	Cy5 interf conf
CCN1C(=O)/C(=C\c2cccc(O)c2)SC1=S	1	34	x	x	x	x
COc1ccc2c(c1)OCC/C2=N/OC(=O)c1cc(F)c(F)cc1Cl	1	3	x	x	x	x
COc1cc(OC)cc(C(=O)Nc2ccc(OC)c3ccccc23)c1	1	6	x	x	x	x
CC1CCN(S(=O)(=O)c2ccc(NC(=O)c3ccc([N+](=O)[O-])cc3)cc2)CC1	0.99	-4	x	x	x	x
CC(C(=O)NCc1ccco1)N1C(=O)c2ccccc2C1=O (stereo not given)	1.1	4	x	x	x	x
Cc1ccc(S(=O)(=O)C(CC(=O)c2ccc(Cl)cc2)c2ccccc2)cc1 (stereo not given)	0.98	2	x	x	x	x
Cc1cc(C)cc(CSCC(=O)O)c1	1.1	-17	x	x	x	x
O=C(NC(=S)Nc1ccc2oc(-c3ccc(Cl)cc3)nc2c1)c1ccccc1	0.99	17	x	x	x	x
CCN(CC)c1ccc(N=Cc2c(O)[nH]c(=S)[nH]c2=O)cc1	0.73*	94*	54*	70*	0.91	0.79*
Cc1cc(C)cc(N2C(=O)NC(=O)/C(=C\c3cc(Br)c(O)c([N+](=O)[O-])c3)C2=O)c1	0.99	36	28	53*	0.95	0.99
Cc1ccc(C)n1/N=C1/NC(=O)CS1	0.97	90*	77*	107*	0.93	0.97
COc1ccc(C2CC(C(F)(F)F)n3ncc(C(=O)Nc4cc(Cl)ccc4O)c3N2)cc1OC (stereo not given)	0.99	6	x	x	x	x
O=C1NC(=O)C(=Cc2cccc(OCc3ccc(Cl)cc3Cl)c2)C(=O)N1	1	38	23	17	1	0.74*
Cc1ccc(C)n1-c1ccc(C(=O)O)c(O)c1	1.3*	90*	101*	99*	0.92	0.98
COc1ccc2c(c1[N+](=O)[O-])CCC/C2=N/OC(=O)c1ccccc1	1.1	-4	x	x	x	x
CCC1=NN(C(=O)c2cccc(O)c2)C(O)(c2ccncc2)C1 (stereo not given)	1	-4	x	x	x	x
O=C(Nc1cc([N+](=O)[O-])ccc1Cl)c1cc(-c2ccc(Cl)cc2)nc2ccccc12	1	9	x	x	x	x
CCC1=NN2C(=N)/C(=C/c3ccc(-c4cccc(C(=O)O)c4)o3)C(=O)N=C2S1	1	52*	27	87*	0.93	0.85
O=C(O)CN1C(=O)/C(=C/c2ccc(OC(=O)c3ccccc3I)cc2)SC1=S	1	62*	31	26	0.93	0.76*
COc1ccccc1OCCOc1cccc(/C=C2/SC(=S)N(C)C2=O)c1	1	8	x	x	x	x
O=C(CSc1nc2ccccc2[nH]1)Nc1ccc(F)c([N+](=O)[O-])c1	0.85	16	x	x	x	x
CC(=O)Nc1ccc(C(=O)Nc2ncc([N+](=O)[O-])s2)cc1	0.88	-1	x	x	x	x
CN1CCN(c2ccc(C(=O)c3ccccc3)cc2F)CC1	1	7	x	x	x	x
CN1C(=O)/C(=C/c2ccc(-c3ccc(C(=O)O)cc3)o2)SC1=S	1.2*	76*	11	34	0.92	0.99
COC(=O)c1ccc(NC(=O)CSC(N)=O)cc1	1	-2	x	x	x	x
